Source: PubChem BioAssay (several laboratories)
Sampled rows, rich in hits. Any-hit rate of the full collection: about 2%.
Fh CTSL1 inh: blocks F. hepatica cathepsin L1 in PFM18AAP counter-screen; inhibition, % at 5.96 µM; recombinant F. hepatica cathepsin L1, Z-Leu-Arg-MCA fluorescence; actives 0.49% (n = 300,000);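 active = inhibition above the mean of all tested compounds plus 3 SD, set per screening campaign, cut at about 17% in these data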;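 note: 0% = plate median of test compound wells and 100% = 1 µM Z-Phe-Ala-diazomethylketone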
NALP1 inh: inhibitors of NALP1 inflammasome in yeast; S. cerevisiae NALP1/ASC/caspase-1 growth, X-gal OD620, 72 h; inhibition, % at 10 µM; actives 0.61% (n = 280,000); AID 2071; in the data active = inhibition mostly above about 24%, no sharp cut-off; inactive = mostly below about 32%
HGIII-sPLA2 inh: Blocks human group III sPLA2 activity; QFRET BODIPY PC-A2 liposome hydrolysis, fluorescence; AID 743126; Q9NZ20; inhibition, % at 12.2 µM; actives 0.56% (n = 370,000);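 active = inhibition above mean plus 3 SD of compounds lying within the high and low control bounds, cut at about 19% in these data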;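 note: 0% = median of test compound wells and 100% = no enzyme DMSO wells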
A3G deaminase: blocks human APOBEC3G single-stranded DNA deamination | recombinant A3G, ssDNA deamination FAM/TAMRA fluorescence | inhibition, % at 20 µM | actives 0.28% (n = 330,000);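 active = inhibition of at least 40% at 20 µM, with no more than 30% in the related APOBEC3A deaminase screen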;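 note: plate controls were DMSO wells with A3G for no effect and wells lacking A3G enzyme for full effect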
APOBEC3A inh: inhibitors of human APOBEC3A DNA deaminase; P31941; recombinant A3A, FAM/TAMRA ssDNA deamination fluorescence; inhibition, % at 20 µM; actives 0.41% (n = 330,000);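 active = at least 40% inhibition at 20 µM here, with at most 30% in a related deaminase screen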;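 note: plate controls were A3A with DMSO for no effect and wells lacking A3A enzyme for full effect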
Target sequence (P31941 whole entry, looked up): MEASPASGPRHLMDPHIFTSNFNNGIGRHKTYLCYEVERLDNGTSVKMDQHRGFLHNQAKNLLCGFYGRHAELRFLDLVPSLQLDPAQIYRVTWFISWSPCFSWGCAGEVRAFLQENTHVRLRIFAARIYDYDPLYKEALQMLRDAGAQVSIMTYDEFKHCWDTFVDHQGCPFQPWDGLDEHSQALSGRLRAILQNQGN
sPLA2 confirm: human GIII-sPLA2 inhibition, confirmation. recombinant hGIII-sPLA2, BODIPY PC-A2 QFRET fluorescence. shares compounds with HGIII-sPLA2 inh. inhibition, % at 12.2 µM. actives 34% (n = 2,000);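 active = mean inhibition across triplicates above the hit cutoff set in the earlier primary screen, cut at about 19% in these data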;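 note: 0% = enzyme with DMSO and 100% = DMSO wells lacking enzyme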
BODIPY interf: 535nm fluorescence interference, HGIII-sPLA2 counter-screen | shares compounds with HGIII-sPLA2 inh | BODIPY FL product fluorescence interference, QFRET | inhibition, % at 12.2 µM | actives 8.5% (n = 2,000);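 active = average inhibition above the solvent-only control mean plus 3 SD, cut at about 6% in these data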;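 note: 0% = DMSO with substrate plus product and 100% = DMSO with substrate alone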
* hit, by the source's call; · = no result given.

SMILES	Fh CTSL1 inh	NALP1 inh	HGIII-sPLA2 inh	A3G deaminase	APOBEC3A inh	sPLA2 confirm	BODIPY interf
COc1ccccc1N1CCN(Cc2ccc(Cl)cc2Cl)CC1	4.1	3.2	20.8*	-5.2	-2.1	11.4	-9.2
c1cnc(N2CCNCC2)nc1	2.5	12.4	13.3	-9.4	-4.8	·	·
CCOC(=O)CNC(=O)N1Cc2cc(N3CCOCC3)ccc2-n2nncc2C1	·	·	1.2	·	·	·	·
c1ccc(Cc2cnc(N3CCNCC3)nc2)cc1	·	·	25.1*	·	·	-4.8	-7.0
CCOP(=O)(OCC)C1(C(=O)O)CCCC1	-4.3	8.6	24.3*	-7.8	-4.7	6.4	-3.4
O=c1[nH]c(=S)n(C2CC2)c(O)c1/C=N/Nc1ccccc1	2.9	28.5	21.8*	31.6	-2.4	15.9	-4.1
